Measured values published in PMC7862700, “An all-to-all approach to the identification of sequence-specific readers for epigenetic DNA modifications on cytosine”.

Columns and labels:
Assay in all cases: DAPPL (digital affinity profiling via proximity ligation, sequencing); 10 mM Tris-HCl pH 7.5, 50 mM NaCl, 1 mM DTT, 4% glycerol, room temperature, 30 min; GST-TFs on glutathione beads, 16-mer random dsDNA library, 0.1% formaldehyde crosslink after washing; high values mean tight binding
[1] = target: HSF1 (Homo sapiens, UniProt Q00613 1-529); conditions: protein: recombinant; tags: N-terminal GST; chain copies: 3; dsDNA, one strand shown
Chain of HSF1 (Q00613 whole entry, the tested form may be a part): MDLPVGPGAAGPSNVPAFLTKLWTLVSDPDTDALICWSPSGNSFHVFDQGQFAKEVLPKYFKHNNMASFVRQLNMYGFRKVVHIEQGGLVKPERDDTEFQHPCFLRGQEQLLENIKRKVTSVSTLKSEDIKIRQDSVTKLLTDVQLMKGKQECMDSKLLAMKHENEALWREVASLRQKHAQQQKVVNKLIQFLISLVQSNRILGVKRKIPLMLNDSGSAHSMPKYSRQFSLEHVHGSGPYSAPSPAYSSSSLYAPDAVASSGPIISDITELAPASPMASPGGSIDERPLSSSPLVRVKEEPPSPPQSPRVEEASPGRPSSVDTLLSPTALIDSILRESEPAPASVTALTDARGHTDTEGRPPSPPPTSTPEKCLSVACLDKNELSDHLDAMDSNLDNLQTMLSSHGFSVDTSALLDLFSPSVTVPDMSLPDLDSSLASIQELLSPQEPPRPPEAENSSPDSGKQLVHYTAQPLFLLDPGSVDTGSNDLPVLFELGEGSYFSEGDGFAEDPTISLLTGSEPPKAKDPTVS
Method in brief: (§1)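 GST fusions of human transcription factors were expressed in yeast and captured with glutathione beads. Once given DNA barcodes and pooled alongside a tag-only sample, they were incubated for 30 min at room temperature with 200 nmole of a random double-stranded 16-mer DNA library in Tris/NaCl/DTT/glycerol buffer, then washed, crosslinked (0.1% formaldehyde), proximity-ligated, PCR-amplified and sequenced on an Illumina NextSeq500. The binding signal of each hexamer is its read frequency for a factor divided by its frequency for the tag-only sample.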

[2] = target: T1, ELK4 (Homo sapiens, UniProt P28324-2 1-405); conditions: protein: recombinant; tags: N-terminal GST; dsDNA, one strand shown
T1 sequence: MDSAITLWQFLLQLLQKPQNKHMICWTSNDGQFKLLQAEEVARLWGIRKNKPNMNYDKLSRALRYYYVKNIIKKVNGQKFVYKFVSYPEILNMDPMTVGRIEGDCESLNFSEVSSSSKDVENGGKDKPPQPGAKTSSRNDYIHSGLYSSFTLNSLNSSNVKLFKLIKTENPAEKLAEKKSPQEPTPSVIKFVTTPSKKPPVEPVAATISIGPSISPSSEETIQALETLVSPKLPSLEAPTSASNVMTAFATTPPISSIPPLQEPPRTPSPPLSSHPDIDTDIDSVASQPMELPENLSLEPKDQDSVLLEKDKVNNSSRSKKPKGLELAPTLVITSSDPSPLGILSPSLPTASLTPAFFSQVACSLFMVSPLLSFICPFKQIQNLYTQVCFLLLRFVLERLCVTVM
Method in brief: as §1

[3] = target: T2, ELF3 (Homo sapiens, UniProt P78545 1-371); conditions: protein: recombinant; tags: N-terminal GST; dsDNA, one strand shown
T2 sequence: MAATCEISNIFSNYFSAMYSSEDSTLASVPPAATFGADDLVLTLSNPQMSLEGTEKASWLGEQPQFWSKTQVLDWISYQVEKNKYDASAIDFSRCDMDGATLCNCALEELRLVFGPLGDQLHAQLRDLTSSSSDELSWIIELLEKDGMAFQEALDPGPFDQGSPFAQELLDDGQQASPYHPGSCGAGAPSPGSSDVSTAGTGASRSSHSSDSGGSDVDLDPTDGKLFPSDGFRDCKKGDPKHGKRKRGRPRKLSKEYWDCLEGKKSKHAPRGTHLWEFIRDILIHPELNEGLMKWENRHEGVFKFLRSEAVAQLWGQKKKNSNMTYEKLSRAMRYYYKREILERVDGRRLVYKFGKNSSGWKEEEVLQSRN
Method in brief: as §1

[4] = target: CRX (Homo sapiens, UniProt O43186 1-299); conditions: protein: recombinant; tags: N-terminal GST; dsDNA, one strand shown
Chain of CRX (O43186 whole entry): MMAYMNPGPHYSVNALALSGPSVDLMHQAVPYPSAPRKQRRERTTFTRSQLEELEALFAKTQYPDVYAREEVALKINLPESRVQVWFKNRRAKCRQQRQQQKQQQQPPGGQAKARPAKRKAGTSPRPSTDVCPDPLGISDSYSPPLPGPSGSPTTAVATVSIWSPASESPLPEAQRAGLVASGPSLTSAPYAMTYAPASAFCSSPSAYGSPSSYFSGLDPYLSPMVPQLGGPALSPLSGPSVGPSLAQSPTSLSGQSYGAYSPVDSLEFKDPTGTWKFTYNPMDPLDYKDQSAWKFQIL
Method in brief: as §1

[5] = target: T3, ETV7 (Homo sapiens, UniProt Q9Y603 1-341); conditions: protein: recombinant; tags: N-terminal GST; dsDNA, one strand shown
T3 sequence: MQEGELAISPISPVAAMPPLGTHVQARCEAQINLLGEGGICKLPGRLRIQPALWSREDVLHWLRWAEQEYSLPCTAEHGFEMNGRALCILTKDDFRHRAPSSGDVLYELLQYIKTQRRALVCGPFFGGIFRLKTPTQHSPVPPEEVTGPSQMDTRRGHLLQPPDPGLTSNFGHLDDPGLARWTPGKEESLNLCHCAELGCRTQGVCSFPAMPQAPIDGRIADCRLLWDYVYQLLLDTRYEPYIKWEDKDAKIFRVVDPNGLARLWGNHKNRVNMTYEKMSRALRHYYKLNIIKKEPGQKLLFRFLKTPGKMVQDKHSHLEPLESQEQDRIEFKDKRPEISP
Method in brief: as §1

[6] = target: T4, ERG (Homo sapiens, UniProt P11308 1-479); conditions: protein: recombinant; tags: N-terminal GST; dsDNA, one strand shown
T4 sequence: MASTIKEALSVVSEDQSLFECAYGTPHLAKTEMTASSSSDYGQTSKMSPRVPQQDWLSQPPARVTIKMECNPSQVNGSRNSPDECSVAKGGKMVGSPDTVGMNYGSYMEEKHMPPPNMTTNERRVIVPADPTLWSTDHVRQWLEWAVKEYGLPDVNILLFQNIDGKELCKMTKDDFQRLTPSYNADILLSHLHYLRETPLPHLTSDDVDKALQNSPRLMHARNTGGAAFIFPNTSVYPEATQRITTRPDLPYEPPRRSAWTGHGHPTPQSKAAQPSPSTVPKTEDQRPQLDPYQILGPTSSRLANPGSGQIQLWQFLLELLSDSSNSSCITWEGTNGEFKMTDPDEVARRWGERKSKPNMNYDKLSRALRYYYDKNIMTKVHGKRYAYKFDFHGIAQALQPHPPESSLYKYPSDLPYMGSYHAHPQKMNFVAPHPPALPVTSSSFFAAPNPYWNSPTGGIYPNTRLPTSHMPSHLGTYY
Method in brief: as §1

[7] = target: T5, SPIC (Homo sapiens, UniProt Q8N5J4 1-248); conditions: protein: recombinant; tags: N-terminal GST; dsDNA, one strand shown
T5 sequence: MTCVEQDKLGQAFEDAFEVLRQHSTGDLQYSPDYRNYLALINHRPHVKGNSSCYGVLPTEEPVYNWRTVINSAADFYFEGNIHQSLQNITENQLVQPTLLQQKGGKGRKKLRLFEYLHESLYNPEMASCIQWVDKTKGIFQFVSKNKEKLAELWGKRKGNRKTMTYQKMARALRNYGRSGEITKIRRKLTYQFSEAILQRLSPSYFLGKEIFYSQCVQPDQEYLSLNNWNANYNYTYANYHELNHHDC
Method in brief: as §1

[8] = target: T6, GABPA (Homo sapiens, UniProt Q06546 1-454); conditions: protein: recombinant; tags: N-terminal GST; dsDNA, one strand shown
T6 sequence: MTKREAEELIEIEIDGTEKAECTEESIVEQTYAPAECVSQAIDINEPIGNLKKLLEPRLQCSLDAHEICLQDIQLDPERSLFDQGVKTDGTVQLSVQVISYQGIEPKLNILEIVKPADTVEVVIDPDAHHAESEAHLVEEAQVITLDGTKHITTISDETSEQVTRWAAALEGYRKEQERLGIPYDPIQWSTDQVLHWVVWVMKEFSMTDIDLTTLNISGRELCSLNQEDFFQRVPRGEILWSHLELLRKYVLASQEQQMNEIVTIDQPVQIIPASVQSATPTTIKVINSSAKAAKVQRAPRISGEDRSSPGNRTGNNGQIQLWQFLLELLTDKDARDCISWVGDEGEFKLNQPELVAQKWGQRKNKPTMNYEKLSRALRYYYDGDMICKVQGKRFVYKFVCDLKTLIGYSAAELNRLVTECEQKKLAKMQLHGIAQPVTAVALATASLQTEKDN
Method in brief: as §1

Sequence	binding signal [1]	binding signal [2]	binding signal [3]	binding signal [4]	binding signal [5]	binding signal [6]	binding signal [7]	binding signal [8]
AGAAGA	1.68 fold enrichment (6-mer frequency, TF over GST control)	1.05 fold enrichment (6-mer frequency, TF over GST control)	1.03 fold enrichment (6-mer frequency, TF over GST control)	1.14 fold enrichment (6-mer frequency, TF over GST control)	1.01 fold enrichment (6-mer frequency, TF over GST control)			
AGAACC	1.55 fold enrichment (6-mer frequency, TF over GST control)		1.06 fold enrichment (6-mer frequency, TF over GST control)			1.01 fold enrichment (6-mer frequency, TF over GST control)	1.03 fold enrichment (6-mer frequency, TF over GST control)	
ATCAGA	1.09 fold enrichment (6-mer frequency, TF over GST control)	1.05 fold enrichment (6-mer frequency, TF over GST control)		1.25 fold enrichment (6-mer frequency, TF over GST control)				1.11 fold enrichment (6-mer frequency, TF over GST control)
